High-throughput results as filed in PubChem BioAssay.
CYP2C19 act – increases human CYP2C19 enzyme activity; 96,000 tested, under 10 active; AID 1025; recombinant CYP2C19, luciferin-H EGE luminescence; hits give high values; 0 = fully inhibited enzyme, 1 = untreated enzyme; activation factor at 5 µM;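 active = activation factor of at least 2 at 5 µM in the primary screen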
CYP2C19 inhib – human CYP2C19 inhibition; AID 778; inhibition, % at 5 µM; CYP2C19 Supersomes, luciferin-H EGE luminescence, 30 min; 96,000 tested, 21% active;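 active = CYP2C19 inhibition above a set limit at 5 µM in the primary screen, cut at about 50% in these data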
Measles CPE – protection of cells from measles virus; Measles virus-infected cells, CPE protection, absorbance; 140,000 tested, 1.5% active; protection (pct of control), % at 4 µM; in the data active = protection mostly above about 24%, no sharp cut-off; inactive = mostly below about 26%
CYP2C9 activ – CYP2C9 (human) activation; recombinant CYP2C9, luciferin-H conversion, luminescence; hits give high values; factor 1 = untreated enzyme, 0 = blocked; activation factor at 5 µM; 96,000 tested, 1.4% active;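 active = activation factor of 2 or more for CYP2C9 at a 5 µM dose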
Target sequence (P11712 whole entry, looked up): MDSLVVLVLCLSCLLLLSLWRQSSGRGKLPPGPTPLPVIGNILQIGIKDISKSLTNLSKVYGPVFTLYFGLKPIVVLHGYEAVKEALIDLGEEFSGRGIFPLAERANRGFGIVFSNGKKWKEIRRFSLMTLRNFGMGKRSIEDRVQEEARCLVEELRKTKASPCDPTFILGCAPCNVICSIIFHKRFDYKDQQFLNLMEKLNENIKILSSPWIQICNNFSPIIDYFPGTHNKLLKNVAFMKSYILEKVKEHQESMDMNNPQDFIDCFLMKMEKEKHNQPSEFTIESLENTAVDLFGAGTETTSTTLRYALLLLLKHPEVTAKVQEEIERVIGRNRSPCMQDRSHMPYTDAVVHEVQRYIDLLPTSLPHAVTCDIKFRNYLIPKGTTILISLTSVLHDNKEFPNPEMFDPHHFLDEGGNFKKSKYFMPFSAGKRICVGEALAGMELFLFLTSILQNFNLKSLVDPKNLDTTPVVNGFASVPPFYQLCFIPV
CYP2C9 inh – human CYP2C9 inhibition. 96,000 tested, 20% active. CYP2C9 Supersomes, luciferin-H conversion, luminescence. P11712. inhibition, % at 5 µM;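 active = blocking of liver enzyme CYP2C9 beyond about 50% at 5 µM, limit read from the data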
Of the large screens only hits and unclear results are named; the others gave an inactive call. Compounds with a hit are over-represented: about 22% of the library has one in this group of screens.

O=C(c1ccco1)c1nnn(Cc2ccccc2)c1-c1ccccc1	CYP2C9 inh 54.2
C#CC(CC)(CC)NC(=O)c1c(C)noc1C	none
O=C(COC(=O)c1cc(=O)[nH]c2ccccc12)NC(=O)NC1CCCCC1	CYP2C9 inh 53
COC(=O)CSc1nnc(CNS(=O)(=O)c2ccc(Cl)cc2)n1C	Measles CPE 37
CCCN(CCC)C(=O)CSc1nc2ccccc2c(=O)n1C1CCCC1	CYP2C9 inh 65
Cc1ccc(OCC(=O)NCc2ccco2)cc1C	CYP2C19 inhib 80
CCCc1ccc(/C=C2\C(=O)c3ccccc3C(O)=C2C(=O)OCC)cc1	CYP2C19 inhib 78, CYP2C9 inh 92
O=C(Nc1ccc(S(=O)(=O)Nc2nccs2)cc1)c1cc(-c2ccccc2Cl)nc2ccccc12	CYP2C9 inh 52
CCOC(=O)c1ccc(CNC(=O)Cn2nnc(-c3ccc(C)cc3)n2)o1	CYP2C9 inh 60
Cc1ccc(CN(C#N)c2nc(C)cc(C)n2)cc1	none
O=C(C1CCC(=O)N1Cc1ccccc1Cl)N1CCN(c2ccc(F)cc2)CC1 (configuration not stated)	none
O=C(c1ccco1)N1CCN(c2ncnc3c2[nH]c2ccc(Br)cc23)CC1	CYP2C19 inhib 96, CYP2C9 inh 90
CCOC(=O)CSc1nnc(-c2ccc(Cl)cc2Cl)o1	Measles CPE 41.7
CC(C)N(CCCNC(=O)CC1Oc2ccccc2NC1=O)Cc1ccccc1 (configuration not stated)	none
CCOC(=O)c1cc2sccc2n1CC(=O)N1CCCc2ccccc21	CYP2C19 inhib 98, CYP2C9 inh 94
Cc1ccc(SCC(=O)N2CC(C)OC(C)C2)cc1 (configuration not stated)	CYP2C19 inhib 68.7
Cc1cccc(C)c1C(OCCN(C)C)C1CCCCC1 (configuration not stated)	none (no result: CYP2C19 act, CYP2C19 inhib, CYP2C9 activ, CYP2C9 inh)
Cc1cccc(OCCC(=O)N(C)CC(=O)Nc2cccc3ccccc23)c1	none (no result: CYP2C19 act, CYP2C19 inhib, CYP2C9 activ, CYP2C9 inh)
CCCSc1oc(-c2ccco2)nc1S(=O)(=O)c1ccccc1	CYP2C19 inhib 90
CCOC(=O)N1CCN(c2ccc(O)cc2)CC1	none
CCc1cc(=O)oc2cc(C)c(CN3CCCC(C)C3)c(O)c12 (configuration not stated)	none
O=C(CN1C(=O)NC2(CCCCCCC2)C1=O)NCc1ccc2c(c1)OCO2	none
Cc1ccccc1-n1c(SCC(=O)N2CCN(c3ccccc3)CC2)nnc1-c1ccncc1	CYP2C19 inhib 84, CYP2C9 inh 76
O=C(O)C1CSC2(c3ccc4c(c3)OCCO4)CCC(=O)N12 (configuration not stated)	none
Cc1cc(Oc2ccc(C#N)cc2)nc(N2CCOCC2)n1	none
O=C(NCCSc1ccc(Cl)cc1)c1ccco1	CYP2C19 inhib 84, CYP2C9 inh 51
CCn1c(=O)cc(SCC(=O)Nc2ccc(Cl)cc2)c2ccccc21	none
CCOC(=O)c1nn(-c2ccccc2)c(C)c1C(C)=O	CYP2C19 inhib 99.9
CC(=O)c1ccc2c(c1)N(C)c1ccccc1S2	none (no result: CYP2C19 act, CYP2C19 inhib, CYP2C9 activ, CYP2C9 inh)
CN(C)CCCNC(=O)CC(c1ccc(F)cc1)c1ccco1 (configuration not stated)	none
O=C(COc1ccc2ccccc2c1Br)NC(=S)Nc1cccc(CO)c1	none (no result: CYP2C19 act, CYP2C19 inhib, CYP2C9 activ, CYP2C9 inh)
CCn1c(COc2ccccc2C)nnc1SCC(=O)CC(=O)Nc1ccccc1	CYP2C9 inh 55
C/C(=N\NC(=S)Nc1ccc(F)cc1)C1CC1	CYP2C19 inhib 69.1, CYP2C9 inh 57.0
Cc1cc(C)cc(-c2nc(-c3ccncc3)no2)c1	CYP2C19 inhib 83
COc1ccccc1-c1cc(C2CC2)nc(N)c1C#N	CYP2C19 inhib 80
CCN(CC)S(=O)(=O)c1ccc2nc(NC(=O)c3cccs3)sc2c1	CYP2C9 inh 62
C=CCC1CCCCC12NC(=O)NC2=O (configuration not stated)	none
Cn1c(SCC(=O)Nc2cccc(Br)c2)nnc1-c1cc2ccccc2o1	none
CC(=O)Nc1cccc(C(=O)OCc2ccc(C(=O)Oc3ccc(Cl)cc3)cc2)c1	none
CCOC(=O)c1c(C)[nH]c(C(=O)COC(=O)C2(C)CC2(Cl)Cl)c1C (configuration not stated)	CYP2C9 inh 99
N#Cc1c(NCCCO)nc(-c2ccco2)c2c1CCCC2	CYP2C19 inhib 61, CYP2C9 inh 92
CCOC(=O)c1sc(=S)n(C)c1NC(=O)c1ccccc1Cl	none (no result: CYP2C19 act, CYP2C19 inhib, CYP2C9 activ, CYP2C9 inh)
CCOC(=O)Cc1csc(SCC(=O)/C(C#N)=C(\C)N)n1	CYP2C19 inhib 94.6
Cc1cc(OCCSc2nnc(-c3cccs3)n2C)ccc1Cl	CYP2C19 inhib 62
CCCCNS(=O)(=O)c1ccc2nc(SCC(=O)Nc3ccccc3Cl)[nH]c2c1	none (no result: CYP2C19 act, CYP2C19 inhib, CYP2C9 activ, CYP2C9 inh)
COc1ccc(OC)c(NC(=O)C23CC4CC(C2)CC(n2cnc(Br)n2)(C4)C3)c1	CYP2C19 inhib 72, CYP2C9 activ 2.6
CC(C)(C)n1cnc2cc(NS(=O)(=O)c3ccccc3)ccc21	CYP2C19 inhib 78.7
COc1ccc(S(=O)(=O)N2CCC(O)(c3ccc4c(c3)OCO4)CC2)cc1	none
CCOC(=O)c1[nH]c2c(c1-c1ccc(OC)cc1)C(=O)CC(c1ccc(OC)c(OC)c1)C2 (configuration not stated)	none (no result: CYP2C19 act, CYP2C19 inhib, CYP2C9 activ, CYP2C9 inh)
CCCC(=O)NC(NC(=S)Nc1ccc(S(N)(=O)=O)cc1)C(Cl)(Cl)Cl (configuration not stated)	none (no result: CYP2C19 act, CYP2C19 inhib, CYP2C9 activ, CYP2C9 inh)
Cc1ccccc1NC(=O)CSc1[nH]c(=O)cc(C)c1C#N	CYP2C19 inhib 62.9, CYP2C9 inh 80.6
COc1ccc(C(c2nnnn2C2CCCC2)N2CCN(c3ccccc3)CC2)cc1 (configuration not stated)	none (no result: CYP2C19 act, CYP2C19 inhib, CYP2C9 activ, CYP2C9 inh)
CCOc1cccc(-c2nn3c(-c4ccco4)nnc3s2)c1	none
CCOC(=O)c1ccc(OS(=O)(=O)c2ccccc2)c(OC)c1	none (no result: CYP2C19 act, CYP2C19 inhib, CYP2C9 activ, CYP2C9 inh)
CC[C@H](C)[C@H](NC(=O)c1ccc(Cl)cc1)C(=O)OCC(=O)c1ccc2c(c1)NC(=O)CO2	CYP2C9 inh 55.7
COC(=O)c1cc2oc(C)cc2n1CC(=O)N1CCCc2ccccc21	CYP2C19 inhib 67, CYP2C9 inh 68
NS(=O)(=O)c1cc2c(cc1Cl)NC(C1C[C@H]3C=C[C@@H]1C3)NS2(=O)=O (some centres not stated)	none (no result: CYP2C19 act, CYP2C19 inhib, CYP2C9 activ, CYP2C9 inh)
Cn1cc(C(=O)NCc2cccs2)c(=O)c2cc(S(=O)(=O)N3CCCC3)ccc21	none (no result: CYP2C19 act, CYP2C19 inhib, CYP2C9 activ, CYP2C9 inh)
N#C/C=C1/NC(=O)c2ccccc2S1	CYP2C9 inh 62.4
COc1ccccc1C1(CC(=O)Nc2nccs2)CCOC(C(C)C)C1 (configuration not stated)	CYP2C19 inhib 92, CYP2C9 inh 67
COc1ccc(NC(=O)C2CC2)cc1NS(=O)(=O)c1ccc(F)cc1	CYP2C19 inhib 58
CCOc1ccc(C2NC(=O)c3ccccc3O2)cc1 (configuration not stated)	none
O=C(CSc1ccc(-c2ccc(F)cc2)nn1)N1CCN(c2ccccc2)CC1	none (no result: CYP2C19 act, CYP2C19 inhib, CYP2C9 activ, CYP2C9 inh)
O=C(Cc1cccs1)Nc1nnc(SCc2ccc(C(F)(F)F)cc2)s1	none (no result: CYP2C19 act, CYP2C19 inhib, CYP2C9 activ, CYP2C9 inh)
O=S(=O)(c1ccc2ccccc2c1)N1CCC(c2nc(-c3ccncc3)no2)CC1	none (no result: CYP2C19 act, CYP2C19 inhib, CYP2C9 activ, CYP2C9 inh)
CCc1cccc(NC(=O)Cn2c(-c3ccccc3)cc(C(C)=O)c2C)c1	none (no result: CYP2C19 act, CYP2C19 inhib, CYP2C9 activ, CYP2C9 inh)
